# PubChem BioAssay
# Values without a mark were called inactive. Unless noted, how the calls were made is not given here.
# Target: Homeobox protein Hox-A13 (Mus musculus) (UniProt Q62424)
# Assay: disruptors of Hoxa13 oligonucleotide interaction – biochemical, fluorescence polarization, labeled oligonucleotide, primary screen (AID 1185)
# Details: Hoxa13:DNA binding, 15 min, higher = more signal, called active from +8 up or from −8 down
# Homeobox protein Hox-A13 (Mus musculus), sequence (Q62424 whole entry, looked up): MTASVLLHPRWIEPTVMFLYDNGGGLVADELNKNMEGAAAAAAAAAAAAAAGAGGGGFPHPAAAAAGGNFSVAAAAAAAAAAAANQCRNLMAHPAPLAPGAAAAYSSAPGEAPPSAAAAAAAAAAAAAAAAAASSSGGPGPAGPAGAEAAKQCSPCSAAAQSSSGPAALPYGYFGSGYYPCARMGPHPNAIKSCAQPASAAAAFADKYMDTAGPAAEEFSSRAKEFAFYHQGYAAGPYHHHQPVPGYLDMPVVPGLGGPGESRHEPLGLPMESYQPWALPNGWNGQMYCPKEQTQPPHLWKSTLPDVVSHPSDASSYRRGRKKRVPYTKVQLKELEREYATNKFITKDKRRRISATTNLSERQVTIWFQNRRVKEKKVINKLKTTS
row,Structure (SMILES),z-score
1,O=C1O[C@H](c2ccccc2)[C@H](c2ccccc2)N2[C@H]1[C@@H](C(=O)Nc1nc3ccccc3s1)[C@]1(C(=O)Nc3ccc(C#CC4(O)CCCCCC4)cc31)[C@H]2c1ccc(O)cc1,-1.04
2,O=C1C2C=CC(C(O)C#Cc3ccccc3)N(Nc3ccccc3)C2C(=O)N1c1ccccc1 (configuration not stated),-4.05
3,CN1C(=O)C2C=CC(C(O)C3CC=CCC3)N(Nc3ccccc3)C2C1=O (configuration not stated),-3.96
4,COCCCNC(=O)[C@@]1(c2ccc([N+](=O)[O-])cc2)CC(=O)N(C2CCCCC2)[C@@H]1c1ccc(CO)cc1,-2.99
5,Cc1ccccc1C(O)C1C=CC2C(=O)N(c3ccccc3)C(=O)C2N1Nc1ccc(C#N)cc1 (configuration not stated),-0.699
6,CCOC(=O)C[C@H]1[C@H](OC(=O)Cc2ccc3c(c2)OCO3)[C@@H](NC(=O)c2ccc3ccccc3c2)c2cc(OCCCO)ccc2N1C(=O)Cc1ccc(OC)cc1,-2.03
7,COC(=O)[C@@]1(Cc2ccccc2CN=[N+]=[N-])N=C(c2ccc(OCCCO)cc2)O[C@H]1c1ccccc1N=[N+]=[N-],0.683
8,O=C/C=C/c1ccc(/C=C/c2ccccc2)cc1,0.0626
9,CC(C)NC(=O)[C@@]1(Cc2ccccc2I)c2ccccc2C(=O)N(C2CCCCC2)[C@H]1c1ccc(CO)cc1,-4.58
10,C=CCC(OC(C)=O)[C@@H]1[C@@H](N(Cc2cccc3ccccc23)C(=O)Cc2ccc(F)cc2)c2cc(OCCCO)ccc2N1C(=O)Cc1ccc2ccccc2c1 (some centres not stated),-0.474
11,CCCC=C(CCC)[C@@H](NC(=O)c1ccc(C(F)(F)F)cc1)c1ccccc1,-0.261

# Test system: not listed separately
# Assay: blockers of DNA damage checkpoint Chk1 activation – imaging, HeLa, hydroxyurea, phospho-Chk1 antibody, percent positive cells, primary screen (AID 1186)
# Details: hydroxyurea-induced phospho-Chk1 immunofluorescence imaging, higher = more signal
row,Structure (SMILES),z-score
1,COCCOC(=O)N1C(=O)[C@@]2(c3cc(C#CC4=CCCCC4)ccc31)[C@H](C(=O)NC[C@H](O)c1ccccc1)[C@H]1C(=O)O[C@H](c3ccccc3)[C@H](c3ccccc3)N1[C@@H]2c1ccc(OCCO)cc1,0.0381
2,CCC#CCN(Cc1ccccc1Br)[C@H](/C=C/c1ccccc1)[C@@H](O)Cc1ccccc1,-0.415
3,C=C(CCCC)/C(=C/C[C@@H](OC(=O)c1ccncc1)c1cccc(OCCO)c1)c1cc(C(=O)OC)ccc1OC,0.0994
4,NC(=O)NCC#Cc1ccc2c(c1)[C@]1(C(=O)N2)[C@H](c2ccccc2OCCO)N2[C@H](c3ccccc3)[C@H](c3ccccc3)OC(=O)[C@H]2[C@@H]1C(=O)N1CCN(c2ncccn2)CC1,0.553
5,O=C1OCC=C[C@H]2OC34C=CCN(Cc5ccccc5)C(=O)[C@H]3N(CCO)C(=O)[C@@H]4[C@@H]12 (some centres not stated),0.373
6,Cc1ccc(S[C@]2(C(=O)NC(C)C)CC(=O)N(Cc3cc(C(F)(F)F)cc(C(F)(F)F)c3)[C@@H]2c2ccc(CO)cc2I)cc1,0.392
7,COc1ccc(C(=O)Nc2ccc(CN3C(=O)[C@]4(O[C@H](CCn5cc(CCO)nn5)[C@@H]([Si](C)(C)c5ccc(OC)cc5)[C@@H]4C)c4ccccc43)cc2)cc1,0.188
8,COC(=O)[C@@]1(Cc2ccccc2)[C@H]2c3cc(C(=O)N4CCCC4)n(CCN4CNCC4=O)c3C[C@H]2CN1C(=O)c1ccccc1,0.421
9,CCCNC(=O)[C@@H]1c2ccccc2C(=O)N(C2CCCCC2)[C@H]1c1ccc(CO)cc1,0.108
10,CC(C)C[C@@H]1NC(=O)[C@H]2C[C@@H](C(=O)NCCCCCC[N+](C)(C)C)[C@@H](c3ccc(O)cc3)N2C1=O,0.554
11,O=C(NCc1ccccc1)[C@@]1(Cc2ccccc2)COC(c2ccc(OCCCO)cc2)=N1,-0.583
12,C=CCN1C(=O)[C@@]2(Cc3ccccc3)N=C(c3ccc(OCCCO)cc3)O[C@H]2c2ccccc21,-0.0856
13,COCCCNC(=O)[C@@H]1c2ccccc2C(=O)N(CC23CC4CC(CC(C4)C2)C3)[C@H]1c1ccc(CO)cc1,-0.546
14,[N-]=[N+]=NCc1ccccc1[C@H]1OC(c2ccc(OCCCO)cc2)=N[C@@]1(Cc1ccccc1N=[N+]=[N-])C(=O)NCc1ccccc1,-0.0872
15,O=C1C2C=CC(C(O)c3ccccc3)N(n3cnnc3)C2C(=O)N1Cc1ccccc1 (configuration not stated),-1.25
16,CCCC[C@@H]1C[C@H]1[C@@H](NC(=O)c1ccccc1)c1ccccc1C(F)(F)F,0.726
